# Source: PubChem BioAssay
# Compounds with a hit are over-represented: about 1.6% of the library has one in this group of screens.
# PABP FP inh = blocks human PABP binding to poly(A) RNA | inhibition, % at 35 µM | P11940 | 290,000 tested, 1% active | fluorescence polarization;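 note: calls also rest on retests at 20 µM and on dose response follow-up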
# MLLE-PAM2 inh = inhibitors of microRNA-mediated deadenylation, human PABP1 MLLE binding | P11940 | GST-MLLE / FITC-PAM2 fluorescence polarization | inhibition, % at 20 µM | 360,000 tested, 0.36% active; in the data active = inhibition above about 35%, passing the limit was not always enough;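 note: plate controls were DMSO wells with GST-MLLE for no effect and wells lacking GST-MLLE protein for full effect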
# eIF4E-4G inh = inhibitors of eIF4E and eIF4G interaction in translation initiation. P63073+Q04637. TR-FRET eIF4E-eIF4GI(517-606) binding, 2 h. inhibition, % at 21.7 µM. 220,000 tested, 0.37% active;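 active = inhibition above about 30%, limit read from the data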;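 note: 0% = full FRET control wells and 100% = background wells lacking eIF4GI fragment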
# eIF4H inh = inhibitors of RNA binding by human eIF4H | Q15056 | eIF4H fluorescence polarization binding assay | inhibition, % at 35 µM | 290,000 tested, 0.94% active | AID 2012;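 note: calls also rest on retests at 20 µM and on dose response follow-up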
# PERK inhibitor = human PERK inhibition, primary cell-based screen; CHO PERK-DD fusion, SEAP luminescence translation reporter; AID 1416; Q9NZJ5; 220,000 tested, 0.17% active; inhibition, % at 5.6 µM;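 active = inhibition above the mean inhibition of all tested compounds plus 3 SD, set separately per screening campaign, cut at about 2.9% in these data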;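 note: PERK kinase domain activated by AP20187 dimerizer at 100 nM; 0% = DMSO with dimerizer and 100% = rapamycin at 8.4 µM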
# Target sequence (Q9NZJ5 whole entry, looked up, the tested form may be a part): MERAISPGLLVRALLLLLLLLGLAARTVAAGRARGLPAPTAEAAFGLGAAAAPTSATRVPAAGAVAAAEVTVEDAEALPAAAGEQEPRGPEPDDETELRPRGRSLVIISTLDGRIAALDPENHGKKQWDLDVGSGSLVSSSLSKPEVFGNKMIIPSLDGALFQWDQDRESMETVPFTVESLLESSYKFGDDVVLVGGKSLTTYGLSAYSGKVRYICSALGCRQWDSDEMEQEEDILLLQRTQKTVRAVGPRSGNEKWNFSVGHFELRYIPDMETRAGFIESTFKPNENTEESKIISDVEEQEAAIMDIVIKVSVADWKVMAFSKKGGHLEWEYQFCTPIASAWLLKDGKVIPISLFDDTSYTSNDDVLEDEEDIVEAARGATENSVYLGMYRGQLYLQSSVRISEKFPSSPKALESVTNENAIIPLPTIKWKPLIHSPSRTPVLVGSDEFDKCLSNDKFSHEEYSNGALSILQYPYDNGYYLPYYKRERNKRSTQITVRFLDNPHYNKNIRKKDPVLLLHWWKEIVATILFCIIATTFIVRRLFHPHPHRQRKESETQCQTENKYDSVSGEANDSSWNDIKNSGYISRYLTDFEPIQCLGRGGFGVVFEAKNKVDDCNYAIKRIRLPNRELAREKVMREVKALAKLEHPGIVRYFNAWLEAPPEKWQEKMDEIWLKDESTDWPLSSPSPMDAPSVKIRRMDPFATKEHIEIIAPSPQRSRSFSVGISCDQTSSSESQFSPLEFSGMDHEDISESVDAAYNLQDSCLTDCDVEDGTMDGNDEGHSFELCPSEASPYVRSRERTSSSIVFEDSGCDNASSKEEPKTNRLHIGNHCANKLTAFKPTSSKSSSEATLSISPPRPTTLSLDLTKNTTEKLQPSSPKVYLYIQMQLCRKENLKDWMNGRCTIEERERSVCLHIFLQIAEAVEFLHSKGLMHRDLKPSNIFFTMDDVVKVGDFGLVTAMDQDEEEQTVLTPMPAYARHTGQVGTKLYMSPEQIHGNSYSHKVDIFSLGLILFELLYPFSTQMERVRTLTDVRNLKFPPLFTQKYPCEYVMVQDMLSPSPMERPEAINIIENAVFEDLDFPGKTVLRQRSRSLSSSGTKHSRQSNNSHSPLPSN
# An asterisk follows results filed as active; ? = inconclusive; / = no result given; + = active, no number; [ ] = dose if it differs, or a comment. Unless noted, the rule behind the calls is not given here.
SMILES,PABP FP inh,MLLE-PAM2 inh,eIF4E-4G inh,eIF4H inh,PERK inhibitor
O=C(O)CCCCC1CCSS1 (stereo not drawn),1,28,72*,94,1
O=C(/C=C/c1ccco1)Nc1cccc(NC(=O)/C=C/c2ccco2)n1,15,0,4,?,0
c1coc(C2Nc3cccc4cccc(c34)N2)c1,102*,/,17,110*,1
Nc1c(C(=O)NCc2cccnc2)sc(=S)n1-c1ccccc1,3,33,33*,-4,0
N#C/C(=C\c1sc(N2CCOCC2)nc1-c1ccccc1)C(=O)Nc1cccc2ccccc12,+,/,45*,55*,0
O=C(NCCO)c1ccc2nc(-c3ccco3)c(-c3ccco3)nc2c1,92*,40*,6,87*,1
CCc1ccc(NC(=S)N(CCC(C)C)C2CCN(C(C)=O)CC2)cc1,-3,-23,/,2,/
Cc1c(C(=O)Nc2ccc(Cl)cc2)c2ccccn2c1CCc1ccncc1,4,-38,-6,12,1
Cc1nn(-c2ccccc2)c2c1C(c1cccs1)C(C#N)=C(N)O2 (stereo not drawn),7,18,6,-6,0
COc1cccc(C(=O)Cn2c(=N)n(C)c3ccccc32)c1,2,-7,0,-3,0
CC(C(=O)N1CCOCC1)N1C(=O)c2ccccc2C1=O (stereo not drawn),0,-2,4,0,1
Cc1ccc(CSC2=Nc3ccccc3C3=NC(CC(=O)NCc4ccco4)C(=O)N23)cc1 (stereo not drawn),29*,-8,5,51*,-1
CN(C)S(=O)(=O)c1cccc(NC(=O)COC(=O)/C=C/c2ccco2)c1,-7,-14,3,86,0
CCC(=O)NCC(c1cccs1)S(=O)(=O)c1ccc(C)cc1 (stereo not drawn),5,-6,/,-1,/
CCOC(=O)CCCCCC(=O)Nc1ccc2c(c1)C(=O)N([C@@H](C)CO)C[C@H](C)[C@H](CN(C)C(=O)Nc1ccc(F)cc1)OCCCC[C@H](C)O2,/,-16,/,/,/
Cc1ccc(C(=O)NC2CCCCNC2=O)cc1 (stereo not drawn),0,6,90*,-6,1
Cc1c(Cl)cccc1NC(=S)NCCc1ccc(S(N)(=O)=O)cc1,0,42*,2,3,0
COc1ccc2c(c1)c(=O)oc1cc(OCC(=O)NC3CC3)ccc12,-1,-1,-22,6,-1
O=S(=O)([N-]c1nc2ccccc2nc1-[n+]1ccccc1)c1ccc(Cl)cc1,0,6,2,0,-1
Cc1ccc(-n2c(-c3cc(-c4ccco4)[nH]n3)n[nH]c2=S)c(Br)c1,45*,-75,-1,?,1
COc1ccc(OCCC(=O)OCC(=O)Nc2cccc(S(=O)(=O)N3CCOCC3)c2)cc1,-5,-20,1,-2,3.3*
C=CCNC(=O)c1ccc(CN2CCC(Cc3ccccc3)CC2)cc1,84*,2,/,95*,/
CCN(CC)c1nc2cc(OC)ccc2cc1C#N,102*,-9,17,?,0
CSc1ccccc1C(=O)NCCc1ccc(S(=O)(=O)N2CCCCC2)cc1,-7,0,0,-6,-2
CCOC(=O)c1cc(-c2ccc(/C=C3/C(=O)NC(=O)C(C#N)=C3C)o2)ccc1Cl,87*,18,59*[fluorescence artefact?],?,1
SMILES,PABP FP inh,MLLE-PAM2 inh,eIF4E-4G inh,eIF4H inh,PERK inhibitor
COC(=O)CS(=O)(=O)c1cc(Br)cc2c1N(C(C)=O)CC2,-4,14,-4,6,1
O=C(/C=C/c1ccco1)OCn1nnc2ccccc2c1=O,4.6*,5,7,68*,0
CC(Nc1ccc(F)cc1)=[N+](C)CCNS(=O)(=O)c1ccc(Cl)cc1,51*,-121,/,11,/
Cn1c(=O)c2c(-c3ccccc3)n(-c3ccc(N)cc3)cc2n(C)c1=O,/,57*,/,/,/
Cc1cccn2cc(CNc3ccccc3)nc12,14,2,10,7,1
CC1(C(=O)Nc2ccc3c(c2)OCO3)CCN1C(=O)Cc1cccc2ccccc12 (stereo not drawn),/,13,/,/,/
O=c1c2ccccc2nc2n1C(CBr)CS2 (stereo not drawn),6,24,4,-7,2
O=C(CCNC(=O)c1ccc([N+](=O)[O-])cc1)NNC(=O)c1ccncc1,6,-7,/,-21,/
Cc1ccc(S(=O)(=O)N2CCCCC2)cc1NC(=O)c1ccc2c(c1)OCO2,27,13,-1,4,-1
COCCNc1nc2c(c(=O)n(Cc3cccc(Br)c3)c(=O)n2C)n1C,3,5,/,-12,/
CCSc1nc(=O)n(-c2ccccc2)c(C)c1C(C)=O,-7,-6,-2,-17,-1
CC(C)CN(CCCNC(=O)CC1Oc2ccccc2NC1=O)CC(C)C (stereo not drawn),-2,-1,-1,-4,-2
Cc1cc(OCC(=O)NC(Cc2c[nH]c3ccc(O)cc23)C(=O)O)c2c(C)c(C)c(=O)oc2c1 (stereo not drawn),28,6,/,41,/
O=C1C(Cl)=C(N2CCC(C(=O)O)CC2)C(=O)c2ccccc21,34,55*,9,13,0
CC(C)CNC(=S)N1CCC(NC(=O)c2ccco2)CC1,-3,-106,1,-8,2
C/C(=N\NC(=O)c1ccc(NS(=O)(=O)c2cccs2)cc1)c1ccc(Cl)cc1,-1,-4,2,1,2
Cc1cc(C)n(CC(O)Cn2c3ccc(Cl)cc3c3cc(Cl)ccc32)c(=O)n1 (stereo not drawn),-3,-12,16,-3,0
CCn1c(N2CCN(C(=O)/C=C/c3ccccc3)CC2)nc2ccccc21,0,-15,0,-2,-1
O=C(OCc1nc2ccccc2s1)c1ccc(Br)o1,70*,-10,2,7.1*,1
Cc1cc(-c2csc(NC(=O)c3ccc(=O)[nH]c3)n2)c(C)n1Cc1ccco1,?,-22,46*,?,1
O=C(O)C/C(=C\c1ccc2c(c1)OCO2)c1nc2ccccc2s1,8,-11,/,5,/
COc1ccc(NCc2ccc([N+](=O)[O-])s2)c(OC)c1,+,9,-5,73*,1
O=[N+]([O-])c1cc(CN2CCOCC2)c2cccnc2c1O,4,/,33*,?,1
COC(=O)C1=C(C)NC(=O)/C1=C\c1cc(C)n(-c2cc(C)cc(C)c2)c1C,97*,-5,-16,83*,-1
CC(=O)c1ccc(S(=O)(=O)N2CCN(CC#N)CC2)cc1,-5,10,2,-9,4.5*
CN1/C(=C/C=C(/C#N)C(N)=O)C(C)(C)c2ccccc21,42,-122,2,55*,0
Cc1ccc(/C=c2\sc3nc(-c4ccco4)nn3c2=O)o1,67*,8,11,90*,1
COCc1c(C(=O)Nc2cccc(S(=O)(=O)N3CCCCC3)c2)oc2ccccc12,/,10,/,/,/
